In the library only some 4.6% were active in any assay of this set; here they are far more common.
TRb-SRC2 inh – qHTS for Inhibitors of the Interaction of Thyroid Hormone Receptor and Steroid Receptor Coregulator 2. hit rate 0.065% among 280,000. Potency, µM (top dose mostly 106 µM), for inactives: at the top dose activity change, negative = inhibition, hits mostly inhibitors. Thyroid hormone receptor beta (Homo sapiens), P10828. TRbeta-SRC2 peptide binding, fluorescence polarization; receptor liganded with 1 µM T3. AID 1469, 2008;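 also: potency is read from the fitted curve at half-maximal effect; plate controls were bound peptide for no effect and peptide without receptor for full effect; nearly all actives have a fitted effect of over 50% in size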
Target sequence (P10828 whole entry, looked up): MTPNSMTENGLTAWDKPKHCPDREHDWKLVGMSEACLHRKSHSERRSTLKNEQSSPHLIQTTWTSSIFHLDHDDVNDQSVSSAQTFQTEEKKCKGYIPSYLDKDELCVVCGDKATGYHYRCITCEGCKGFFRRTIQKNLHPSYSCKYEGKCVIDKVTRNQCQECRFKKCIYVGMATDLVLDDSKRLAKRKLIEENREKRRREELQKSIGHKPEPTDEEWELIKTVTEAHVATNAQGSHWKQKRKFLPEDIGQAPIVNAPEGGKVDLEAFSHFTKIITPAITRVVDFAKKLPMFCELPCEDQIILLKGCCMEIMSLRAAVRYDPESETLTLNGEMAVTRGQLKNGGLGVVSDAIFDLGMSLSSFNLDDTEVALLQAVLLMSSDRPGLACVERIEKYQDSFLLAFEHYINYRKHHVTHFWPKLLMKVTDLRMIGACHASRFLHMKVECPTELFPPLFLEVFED
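Compounds were added to 0.6 uM TRb ligand-binding domain and 20 nM Texas Red-labeled SRC2 peptide in Tris buffer containing 1 uM T3, incubated 5 hr at ambient temperature, then read by fluorescence polarization.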
Tau FP inhib – qHTS for Inhibitors of Tau Fibril Formation, Fluorescence Polarization; K18 P301L tau heparin fibrillization, Alexa594 FP, 6 h; Potency, µM (series often up to 57.7 µM), inactives show top-dose activity, negative = inhibition, most hits filed as inhibitors; hit rate 0.39% among 280,000; AID 1468, 2008; also: potency is read from the fitted curve at half-maximal effect; nearly all actives have a fitted effect of over 55% in size
Target sequence (P10636 561-689 P618L limits assumed): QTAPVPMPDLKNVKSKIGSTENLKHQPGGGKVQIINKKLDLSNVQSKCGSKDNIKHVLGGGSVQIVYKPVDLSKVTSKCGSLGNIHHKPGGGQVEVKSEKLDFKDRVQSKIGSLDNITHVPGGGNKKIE
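Steps: dispense K18 P301L tau (15 uM plus 0.24 uM Alexa 594 tracer, final) in pH 7 sodium acetate; add compound; add heparin (20 uM final); incubate 6 hr, 37 C; add ThT (30 uM final); after 1 hr ambient, read FP.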
Tau fluor cs – Counterscreen qHTS for Inhibitors of Tau Fibril Formation, Fluorescence Polarization | tau K18 P301L Alexa594 fluorescence, heparin fibrillization | Potency, µM (titrated, usually from 57.7 µM), without a hit: at the highest dose activity change, negative = decrease | hit rate 0.93% among 280,000; also: potency is read from the fitted curve at half-maximal effect; nearly all actives have a fitted effect of over 55% in size
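Human tau K18 P301L (15 uM unlabeled, 0.24 uM Alexa 594-labeled) in 100 mM sodium acetate pH 7 with 20 uM heparin, 6 hr at 37 C. ThT 30 uM added, 1 hr ambient; Alexa 594 FP and total fluorescence read at 555/632 nm.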
Tau ThT inhib – qHTS for Inhibitors of Tau Fibril Formation, Thioflavin T Binding. AID 1460, 2008. Potency, µM (titrated, usually from 57.4 µM), for inactives: at the highest dose activity, negative = inhibition, actives largely listed as inhibitors. Microtubule-associated protein tau (Homo sapiens), P10636. hit rate 2.1% among 270,000. recombinant tau K18 P301L, heparin-induced fibrillization, ThT fluorescence; also: potency is read from the fitted curve at half-maximal effect; nearly all actives have a fitted effect of over 55% in size
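Fibril formation assay: tau K18 P301L at 15 uM with trace Alexa 594 label, heparin inducer 20 uM, pH 7 sodium acetate buffer, 37 C for 6 hr; endpoint ThT signal.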
TR SRC2 fluor cs – Total Fluorescence Counterscreen for Inhibitors of the Interaction of Thyroid Hormone Receptor and Steroid Receptor Coregulator 2; Potency, µM (doses to about 106 µM), inactives show at the top dose fluorescence change, negative = quenching; TRb/SRC2 Texas Red total fluorescence interference; hit rate 0.29% among 280,000; active = well fitted curve in either direction with a large enough effect; inconclusive = small, poorly fitted or top-dose-only effect; also: potency is read from the fitted curve at half-maximal effect
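Flags fluorescent or light-absorbing compounds by total fluorescence, S + 2P, at 555 nm excitation and 632 nm emission. Mixture: 20 nM Texas Red SRC2 peptide, 0.6 uM human TRb LBD, 1 uM T3, 5% DMSO; compound exposure 5 h at ambient temperature.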
PNC inhibitor – High Content Assay for Compounds that inhibit the Assembly of the Perinucleolar Compartment; activity change (PNC), negative = inhibition, % at 10 µM; AID 2417, 2010; PC3M PTB-GFP, PNC prevalence imaging, 16 h; active compounds read low; hit rate 3.1% among 140,000;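 active = readout at or below -70, meaning at least 70% loss of cells showing the perinucleolar compartment, a nuclear body marking cancer cells; inconclusive = readout between -30 and a set limit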;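 also: plate controls were DMSO wells for no effect and camptothecin positive control wells for full effect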
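PC3M cells stably expressing PTB-GFP, 750–1000 cells/well, treated 16 h at 37 °C with compound (23 nl of library stock), in duplicate. After paraformaldehyde fixation and Hoechst stain, imaged at 20x; PNC prevalence scored by image analysis.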
Numbers without * were called inactive; ? = inconclusive; / = no result shown; ! = a repeat was not active; [ ] = dose if it differs, or a comment. Unless noted, calls follow the shape of the dose curve; as a rule, active = well fitted curve in the direction sought with a large enough effect; inconclusive = small, poorly fitted or top-dose-only effect, or another doubt; inactive = no such curve, though single readings can be large; an effect the other way counts as inactive or inconclusive. Unless noted, % is scaled to controls: 0 for no effect and ±100 for the full control effect.

SMILES	TRb-SRC2 inh	Tau FP inhib	Tau fluor cs	Tau ThT inhib	TR SRC2 fluor cs	PNC inhibitor
CCOc1cc(/C=C2\SC(=S)N(N3CCOCC3)C2=O)ccc1O	5.3%	1.1%	0.1%	0.6%	-3.9%	/
CC1=NN(c2ccc([N+](=O)[O-])cc2)C(c2ccccc2)C1 (stereo not given)	-7.8%	2.1%	?	?	-0.5%	/
Cc1ccc(-n2nnnc2SC(C(=O)c2c[nH]c3ccccc23)c2ccccc2)cc1 (stereo not given)	6.5%	11.2µM*	?	17.1%	-13.2%	36.9
O=C(Nc1cccc(Cl)c1)Nc1sccc1-c1nc2ccccc2s1	6.4%	?	14.1µM*[quencher]	?	6.1%	/
COc1cccc(NC(=O)NC2(C(F)(F)F)Oc3ccccc3O2)c1	-7.9%	5.3%	17.8µM*[quencher]	?	1.2%	?
CCC(C)n1c(=O)c2sccc2n2c(CCCC(=O)NCc3ccccc3Cl)nnc12 (stereo not given)	-2.5%	-4.4%	-3.5%	4.6%	-1.1%	/
O=C(c1ccccc1)N1CCN(Cc2ccccc2)CC1	1.8%	0.9%	2.2%	0.9%	-0.5%	-100.0*
CC(=O)OCC1=C(C(=O)O)N2C(=O)[C@@H](NC(=O)Cc3cccs3)[C@H]2SC1	-5.4%	?	-15.1%	?	-0.1%	?
O=c1c2ccccc2c2ccccc2c(=O)n1Cc1ccco1	-0.7%	-1.1%	-5.0%	-2.6%	2.6%	0.3
O=C(O)c1ccc(CNCc2ccccc2F)cc1	-5.8%[53 µM]	-1.2%	4.7%	7.8%	-2.8%[53 µM]	/
CCSc1ncnc2c1sc1nc(-c3ccco3)c3c(c12)CC(C)(C)OC3	-20.4%	-6.2%	0.9%	-7.8%	-3.7%	?
COc1ccc(CNc2ncnc3c2nc2n3CCCC2)cc1	-4.6%	-13.6%	4.1%	4.5%	17.8µM*[quencher]	/
Cc1cc([N+](=O)[O-])cc(C)c1OCC(=O)N/N=C/c1ccc(OC(=O)c2ccccc2Br)cc1	-3.9%	5.5%	-20.3%	?	0.6%	61.8
CC(=O)c1c(C)nc(-c2ccc(Cl)cc2Cl)n1O	-8.6%	1.6%	-1.7%	-0.3%	-2.3%	-100.0*
CCN1CCCC1CNC(=O)c1csc2c1CCCC2 (stereo not given)	7.0%	10.9%	-5.4%	-11.5%	1.2%	-85.4*
O=c1ccsn1Cc1ccccc1	0.7%	14.1µM*	-16.5%	10µM*	-3.4%	-7.5
CN(C)CC1CCn2c(c(C3=C(c4cn(C)c5ccccc45)C(=O)NC3=O)c3ccccc32)C1 (stereo not given)	6.9%	/	/	/	-4.1%	/
CCc1ccc(/C=C2/C(=O)N(C)C(=S)N2CC(=O)OC)s1	-6.2%	1.2%	-5.0%	-17.4%	0.9%	/
CCCN(CCC)CCCNC(=O)C1CCCN(Cc2nc(-c3ccc(Cl)cc3)oc2C)C1 (stereo not given)	-17.4%	-1.6%	-0.2%	1.5%	?	/
Cn1c(CN2CCOCC2)nc2cc(NC(=O)c3ccccc3[N+](=O)[O-])ccc21	-11.1%	-2.2%	-7.9%	-2.6%	100µM*[quencher]	/
O=C(Nc1ccc(NC(=O)c2ccco2)c(Cl)c1)c1ccccc1	5.2%	2.9%	3.7%	?	1.5%	/
CC1(C)c2ccccc2N2CC(=O)NC21/C=C/c1ccco1 (stereo not given)	-3.6%	?	?	?	11.5%	-17.3
COc1cc(C(=O)Nc2ccc3oc(-c4ccc(C)c(Br)c4)nc3c2)cc(OC)c1OC	-9.8%	?	-22.4%	?	4.4%	/
Oc1ccc(Cl)cc1C1=Nc2ccccc2N=C(c2ccco2)C1	-1.6%	8.1%	-5.3%	2.4%	-2.1%	-100.0*
Cc1ccc(-c2nn(-c3ccccc3)cc2C(=O)Nc2ccc(C)c(S(=O)(=O)N3CCOCC3)c2)cc1	0.5%	15.8µM*	?	-0.7%	3.9%	-25.0
SMILES	TRb-SRC2 inh	Tau FP inhib	Tau fluor cs	Tau ThT inhib	TR SRC2 fluor cs	PNC inhibitor
Cc1nnc(C)n1/N=C/c1cc(Br)cc(Br)c1O	3.8%	-11.6%	-11.5%	11.2µM*	-7.5%	?
Cc1cc(=O)n(CCCO)c(O)c1C#N	4.7%	-8.0%	-2.8%	?	0.3%	-23.3
C=CCS/C(N)=N\N=C\c1cc(Br)cc([N+](=O)[O-])c1O	-10.0%	6.8%	?	12.6µM*	-4.3%	/
Cc1cc(C)n2nc(Sc3ncccc3[N+](=O)[O-])nc2n1	-0.6%	-8.6%	-11.3%	-7.2%	0.5%	/
O=C1C2CC(O)CN2C(=O)N1c1ccccc1 (stereo not given)	-0.3%	-4.4%	-0.7%	-4.1%	-1.9%	/
CNC(=O)c1sc(-c2ccccc2)nc1C	3.0%	-4.0%	-11.0%	-11.0%	1.1%	-82.8*
N#C/C(=N\Nc1ccc(S(=O)(=O)N2CCc3ccccc32)cc1)C(N)=S	0.7%	15.6%	?	14.1µM*	-0.9%	/
O=[N+]([O-])/C=C\c1ccc(N2CCCC2)c(F)c1	-1.2%	-7.8%	?	15.8µM*	-1.5%	/
O=C(Nc1cc(S(=O)(=O)N2CCOCC2)ccc1-n1cncn1)c1ccc(Cl)cc1	-13.6%	-11.8%	-17.6%	-7.4%	-0.4%	/
COc1ccc(-c2cc(C(F)(F)F)nc(SCC(=O)N3CCOCC3)n2)cc1OC	7.7%	-8.3%	0.4%	?	1.1%	-20.7
CC(=O)N1C(=O)C2(C(C#N)=C(N)Oc3c2c(C)nn3-c2ccccc2)c2ccccc21 (stereo not given)	-3.7%	?	?	28.2µM*	-1.2%	1.7
CC1CN(C(=O)CCC(=O)NCc2cccc(Cl)c2)c2ccccc2S1 (stereo not given)	-13.0%	-5.7%	?	-16.7%	28.2µM*[quencher]	/
Oc1cccc2ccc[n+](CC(O)Cn3c4ccccc4c4ccccc43)c12 (stereo not given)	-11.6%	13.8%	?	?	0.891µM*[quencher]	-25.4
O=S(=O)(c1ccc2c(c1)OCCO2)N1CCN(Cc2ccc3c(c2)OCO3)CC1	-3.8%	-2.5%	-14.2%	1.8%	-1.2%	?
Cc1ccc(C)c(N(Cc2cc3ccc(C)cc3[nH]c2=O)C(=O)c2ccco2)c1	-4.1%	-1.0%	-8.3%	-11.3%	-1.5%	/
Cc1ccc(C)c(NC(=O)CSc2ncc3c(n2)-c2cc(Cl)ccc2N(Cc2ccccc2F)S3(=O)=O)c1	-0.2%	?	-29.0%	-4.5%	1.7%	/
COc1cc(/C=C2\SC(=N)N(c3ccc4c(c3)OCO4)C2=O)cc(OC)c1O	-3.6%	-8.8%	?	3.16µM*	-1.6%	-8.8
